# Experimental data: the supplement of paper PMC9135407
# Values joined by “and” are separate entries in the source; they are usually repeats but may differ in a detail not shown here. Equal entries are not always repeated. Structures can show the parent of a compound that is named as a salt. In all, about 5,800 compounds went through this assay and about 620 (11%) showed activity. This is one part of a sample in which actives are shown more often than they occur. A number with no mark means an inactive call.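 The calls were made as follows: active = score above a cut-off or among the top three wells of a plate; in these data no inactive exceeds 0.85.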
# Test system: primary human hepatic stellate cells (donor 1)
# Experiment: scaled lipid accumulation score (0 = DMSO-like, 1 = nortriptyline-like); higher = stronger HSC inactivation (lipid re-accumulation), active = hit call of the paper
# Details: 48 h
# [1] = library stock concentration: 80 uM
# [2] = library stock concentration: 400 uM
# [3] = library stock concentration: 2 mM
# [4] = library stock concentration: 10 mM
# [5] = library stock concentration: 3.33 mM
# [6] = library stock concentration: 1 mM
structure (smiles),measurement,setting,value
Cc1cnc(Nc2ccc(F)cc2Cl)nc1-c1c[nH]c(C(=O)N[C@H](CO)c2cccc(Cl)c2)c1,scaled lipid accumulation score,[1],≤ -0.001
same,scaled lipid accumulation score,[2],≤ -0.001
same,scaled lipid accumulation score,[3],≤ -0.001
same,scaled lipid accumulation score,[4],≤ -0.001
CC(C)c1cc(-c2n[nH]c(=O)n2-c2ccc3c(ccn3C)c2)c(O)cc1O [Ganetespib (STA-9090)],scaled lipid accumulation score,[5],0.691
same,scaled lipid accumulation score,[4],0.649
CC(C)c1cc(-c2n[nH]c(=O)n2-c2ccc3c(ccn3C)c2)c(O)cc1O [Ganetespib] [listing 1 of 2 here],scaled lipid accumulation score,[3],0.915 (active)
same,scaled lipid accumulation score,[4],0.885 (active)
CC(C)c1cc(-c2n[nH]c(=O)n2-c2ccc3c(ccn3C)c2)c(O)cc1O [Ganetespib] [listing 2 of 2 here],scaled lipid accumulation score,[1],0.602
same,scaled lipid accumulation score,[2],0.802
Cc1cc(NC(=O)Nc2ccc3c(ccn3C)c2)sn1,scaled lipid accumulation score,[4],0.129
CCCCCCCCCCCCCCP(=O)(O)O [Tetradecyl Phosphonate],scaled lipid accumulation score,[6],≤ 0
CN(C)C(=O)[C@H](O)[C@H](Cc1ccccc1)NC(=O)c1cc2cc(Cl)ccc2[nH]1,scaled lipid accumulation score,[5],0.007
same,scaled lipid accumulation score,[4],≤ 0 and 0.127
Cc1ccc2c(=O)c3ccccc3n(CCCN)c2c1C,scaled lipid accumulation score,[4],0.501
O=c1[nH]c2ccccc2n1CCCN1CCN(C(c2ccccc2)c2ccccc2)CC1 [Oxatomide],scaled lipid accumulation score,library stock concentration: 4.7 mM,0.191
COc1ccccc1C1(O)CCN(CCCn2c3ccccc3c3ccccc32)CC1 [NNC 05-2090 hydrochloride],scaled lipid accumulation score,[4],0.491
C[C@@H]1CN(CCCn2c3ccccc3c3ccccc32)C[C@H](C)N1.Cl.Cl [Rimcazole dihydrochloride],scaled lipid accumulation score,[4],1.34 (active)
CCCCCCCCNC(=O)Cc1c(C)n(C(=O)c2ccc(Cl)cc2)c2ccc(OC)cc12 [Indomethacin N-octyl amide],scaled lipid accumulation score,[6],≤ 0
O=C(O)/C=C/CCCCCCCCC(=O)O [Traumatic Acid],scaled lipid accumulation score,[6],≤ 0
O=C1Nc2ccc(I)cc2C1=Cc1cc(Br)c(O)c(Br)c1,scaled lipid accumulation score,[5],≤ 0
same,scaled lipid accumulation score,[4],0.083
CCCCCCCC(=O)CC[C@@H]1[C@@H](C/C=C\CCCC(=O)O)[C@@H](O)C[C@H]1O [Unoprostone],scaled lipid accumulation score,[6],≤ 0
O=C(O)CCC/C=C\C[C@@H]1[C@@H](/C=C/C(=O)COc2cccc(C(F)(F)F)c2)[C@H](O)C[C@@H]1O [15-keto Fluprostenol],scaled lipid accumulation score,[6],≤ 0
COc1ccc(-n2nc(C(N)=O)c3c2C(=O)N(c2ccc(N4CCCCC4=O)cc2)CC3)cc1 [Apixaban],scaled lipid accumulation score,[5],≤ 0
same,scaled lipid accumulation score,[4],≤ 0
O=c1onc2cnc3ccccc3n12,scaled lipid accumulation score,[4],1.01 (active)
CC(C)CCC[C@@H](C)[C@H]1CC[C@H]2[C@@H]3CC(=O)[C@@]4(O)C[C@@H](O)CC[C@]4(C)[C@H]3CC[C@]12C [5.alpha.-hydroxy-6-keto Cholesterol],scaled lipid accumulation score,[6],≤ 0
O=C(O)c1ccccc1 [Benzoic Acid],scaled lipid accumulation score,[5],≤ 0
same,scaled lipid accumulation score,[4],0.005
O=C(O)c1ccccc1 [Benzoic acid],scaled lipid accumulation score,library stock concentration: 16.4 mM,≤ 0
O=c1c2ccccc2oc2ccccc12 [Xanthone],scaled lipid accumulation score,[5],≤ 0
same,scaled lipid accumulation score,[4],≤ 0
O=c1c(-c2ccccc2)c1-c1ccccc1 [diphenylcyclopropenone],scaled lipid accumulation score,[4],1.25 (active)
"Cc1ccccc1N1CCN(S(=O)(=O)C[C@]23CC[C@H](C[C@@H]2NC(=O)[C@@H](N)CCS(C)(=O)=O)C3(C)C)CC1 [L-368,899 hydrochloride]",scaled lipid accumulation score,[4],0.107
"O=P(O)(O)OC1[C@H](OP(=O)(O)O)[C@H](O)C(O)[C@H](O)[C@H]1OP(=O)(O)O (stereo partly drawn) [D-myo-Inositol-1,2,6-triphosphate (sodium salt)]",scaled lipid accumulation score,[6],0.004
CCNC(=O)c1[nH]nc(-c2cc(Cl)c(O)cc2O)c1-c1ccc(OC)cc1,scaled lipid accumulation score,[5],0.6
CCNC(=O)C1=C(c2ccc(OC)cc2)C(=C2C=C(Cl)C(O)=CC2=O)NN1,scaled lipid accumulation score,[4],0.897 (active)
N=C(N)SCCC[C@H](N)C(=O)O [Thioarginine (hydrobromide)],scaled lipid accumulation score,[6],≤ 0
NCC(O)CC(=O)O (centres undefined) [Aminohydroxybutyric acid],scaled lipid accumulation score,[4],0.017
CNC(=O)c1nn(C)c2c1C(C)(C)Cc1cnc(Nc3ccc(N4CCN(C)CC4)cc3)nc1-2,scaled lipid accumulation score,[5],0.148
same,scaled lipid accumulation score,[4],≤ 0
CN1CCN(c2ccc(OC(F)(F)F)c(Nc3ncc4c(n3)-c3c(c(C(N)=O)nn3CCO)CC4)c2)CC1 [listing 1 of 2 here],scaled lipid accumulation score,[4],0.879 (active)
CN1CCN(c2ccc(OC(F)(F)F)c(Nc3ncc4c(n3)-c3c(c(C(N)=O)nn3CCO)CC4)c2)CC1 [listing 2 of 2 here],scaled lipid accumulation score,[1],≤ 0
same,scaled lipid accumulation score,[2],≤ 0
same,scaled lipid accumulation score,[3],0.15
same,scaled lipid accumulation score,[5],≤ -0.009
same,scaled lipid accumulation score,[4],0.668
COc1cc(Br)c(S(=O)(=O)Nc2ccc(Cl)c(O[C@@H]3CCN(C)C3)c2)cc1OC,scaled lipid accumulation score,[4],0.116
COc1cc2c(cc1OC)[C@@H]1C(=O)c3ccc4c(c3O[C@@H]1CO2)C=CC(C)(C)O4 [Deguelin(-)],scaled lipid accumulation score,[4],≤ 0
CCCCCCCCCCCCC/C=C/[C@@H](O)[C@H](CO)NC(=O)CCCCCCC [C8 Ceramide],scaled lipid accumulation score,[6],≤ -0.021
CCCCCCCCCCCCC/C=C/[C@@H](O)[C@H](CO)NC(=O)CCCCCCC [C-8 Ceramide],scaled lipid accumulation score,[6],≤ 0
CCOC(=O)[C@@H](C)Oc1cccc2c(=O)n(CC(=O)Nc3ccc4c(c3)OCCO4)ccc12,scaled lipid accumulation score,[4],0.249
O=C(NCCCNc1nc(Nc2cccc(CN3CCOCC3)c2)ncc1C1CC1)C1CCC1,scaled lipid accumulation score,[1],≤ 0
same,scaled lipid accumulation score,[2],0.064
same,scaled lipid accumulation score,[3],0.072
same,scaled lipid accumulation score,[4],0.406
CN(C)CCCNC(=O)[C@@H]1C[C@H](CN2CCOCC2)CN(Cc2ccc3ccccc3c2)C1,scaled lipid accumulation score,[4],0.993 (active)
COc1ccccc1OCC(O)COC(N)=O (centres undefined) [Methocarbamol],scaled lipid accumulation score,,≤ 0
same,scaled lipid accumulation score,[5],≤ 0
same,scaled lipid accumulation score,library stock concentration: 8.3 mM,≤ -0.001
same,scaled lipid accumulation score,[4],≤ 0
COc1ccccc1OCC(O)CO (centres undefined) [Guaifenesin],scaled lipid accumulation score,,≤ 0
same,scaled lipid accumulation score,[5],≤ 0
same,scaled lipid accumulation score,[4],0.084 and ≤ 0
COc1ccccc1OCCNCC(O)COc1cccc2[nH]c3ccccc3c12 (centres undefined) [Carvedilol] [listing 1 of 5 here],scaled lipid accumulation score,[4],1.18 (active)
CC(C)NCC(O)COc1cccc2[nH]ccc12 (centres undefined) [Pindolol],scaled lipid accumulation score,,≤ 0
same,scaled lipid accumulation score,library stock concentration: 8.1 mM,≤ -0.006 and 0.131
same,scaled lipid accumulation score,[4],≤ 0 and ≤ -0.055 and 0.071
CC(C)(C)NCC(O)COc1cccc2[nH]c(=O)[nH]c12 (centres undefined),scaled lipid accumulation score,[4],≤ -0.047
CC(C)NC[C@H](O)COc1cccc2[nH]ccc12 [S(-)-Pindolol],scaled lipid accumulation score,[4],≤ -0.07
COc1ccccc1OCCNCC(O)COc1cccc2[nH]c3ccccc3c12 (centres undefined) [Carvedilol] [listing 2 of 5 here],scaled lipid accumulation score,[4],0.936 (active)
COc1ccccc1OCCNCC(O)COc1cccc2[nH]c3ccccc3c12 (centres undefined) [Carvedilol] [listing 3 of 5 here],scaled lipid accumulation score,[4],1.1 (active)
COc1ccccc1OCCNCC(O)COc1cccc2[nH]c3ccccc3c12 (centres undefined) [Carvedilol tartrate],scaled lipid accumulation score,[4],0.276
CC(C)NC[C@H](O)COc1cccc2[nH]ccc12 [(S)-(-)-Pindolol],scaled lipid accumulation score,[4],0.001
COc1ccccc1OCCNCC(O)COc1cccc2[nH]c3ccccc3c12 (centres undefined) [Carvedilol] [listing 4 of 5 here],scaled lipid accumulation score,[5],≤ 0
same,scaled lipid accumulation score,library stock concentration: 4.9 mM,0.302 and 0.4
CC(C)NCC(O)COc1cccc2[nH]ccc12 (centres undefined),scaled lipid accumulation score,[4],≤ 0
COc1ccccc1OCCNCC(O)COc1cccc2[nH]c3ccccc3c12 (centres undefined) [Carvedilol] [listing 5 of 5 here],scaled lipid accumulation score,[4],1.57 (active)
